# F508del corr – correctors of CFTR F508del function in bronchial epithelial cells; CFBE cells, YFP halide quenching; stimulated with forskolin plus potentiator P3; % fluorescence drop versus neutral controls; activity (quench increase), % at 7.58 µM; 350,000 tested, 0.36% active; AID 720511;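 active = mean added fluorescence quench of at least 8% versus neutral control, with both replicates also reaching 8%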;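 also: cells transiently co-express mutant CFTR-F508del with the halide-sensitive YFP; corrector assay measuring rescue of mutant channel to the surface after 24 h compound exposure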
# PglD inh – inhibitors of Campylobacter jejuni PglD acetyltransferase | purified PglD enzyme, DTNB colorimetric CoA detection | inhibition, % at 12.5 µM | 360,000 tested, 0.098% active; in the data active = inhibition above about 16%, passing the limit was not always enough
# Env fusion inh – HIV envelope-mediated fusion inhibition | HeLa-JRFL Env/CEM21 cell fusion, luciferase | inhibition, % at 12.3 µM | 360,000 tested, 1.1% active;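 active = mean replicate inhibition score of at least 50 and every replicate individually at or above 50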;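 also: 0% = plate neutral controls and 100% = maraviroc near 300 nM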
# Casp6 inh – blocks human caspase-6 cleavage activity. P55212. purified caspase-6, Z-VEID-R110 cleavage fluorescence. inhibition, % at 12.5 µM. 350,000 tested, 0.53% active;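 active = mean inhibition across replicates at least about 35%, with every replicate also reaching that limit, limit read from the data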;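 also: 0% = median of neutral control wells and 100% = no fluorescence left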
# ALR H2O2 inh – human ALR oxidase inhibition via reduced H2O2; purified ALR, DTT oxidation, H2O2 HRP-luminol luminescence; AID 485317; P55789; inhibition, % (test concentration not listed); 290,000 tested, 3.8% active;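 active = mean replicate inhibition above about 79%, with every replicate also reaching it, limit read from the data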
# Target sequence (P55789 whole entry, looked up): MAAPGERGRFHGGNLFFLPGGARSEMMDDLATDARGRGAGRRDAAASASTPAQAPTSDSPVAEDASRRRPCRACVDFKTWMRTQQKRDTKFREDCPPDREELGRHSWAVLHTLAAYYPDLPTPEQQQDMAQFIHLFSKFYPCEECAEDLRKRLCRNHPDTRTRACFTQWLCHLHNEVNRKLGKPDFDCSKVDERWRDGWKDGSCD
# NSD2 HMT inh – blocks human histone methyltransferase NSD2 | NSD2 peptide methylation, AlphaScreen, 120 min | 310,000 tested, 0.54% active | AID 743445 | inhibition, % at 12.5 µM; in the data active = inhibition above about 50%
# An asterisk follows results filed as active; u = inconclusive; x = no result shown; [ ] = another dose, or the depositor's remark. This is a sample that favours compounds with a hit; in the whole collection about 4.1% have one here.
SMILES,F508del corr,PglD inh,Env fusion inh,Casp6 inh,ALR H2O2 inh,NSD2 HMT inh
CCCNC(=O)[C@@]1(c2ccc([N+](=O)[O-])cc2)CC(=O)N(CC23CC4CC(CC(C4)C2)C3)[C@@H]1c1ccc(CO)cc1I,-1,7,19[16.7 µM],-1,x,x
COc1cccc(C(=O)N2CCN(Cc3ccc(OC)cc3OC)CC2)c1,x,2,12,42*,-4,-1
Cc1ccc(S(=O)(=O)N2CCC(=O)N(C(COCc3cccc(C(F)(F)F)c3)Cc3ccccc3)CC2)cc1 (stereo not given),2,-3,56*,-1,-10,x
CCOc1ccc2c(c1)C(C)=CC(C)(C)N2S(=O)(=O)c1ccc(NC(C)=O)cc1,1,-4,-135,0,-16,0
CN(C)CC#Cc1ccc([C@@H]2[C@H](CO)N3C(=O)CN(C(=O)c4cccc(F)c4)C[C@@H]23)cc1,1,x,x,-8,x,x
Cc1ccc(NC(=O)COCC(=O)Nc2ccc(C)cc2)cc1,0,5,-17,-3,-3,-2
CC1CC(C)CN(C(=O)COC(=O)c2ccc([N+](=O)[O-])o2)C1 (stereo not given),3,4,x,22,-20,-1
CC1Cc2nc(SCC(N)=O)n(C)c(=O)c2S1 (stereo not given),-6,-2,-4,-1,1,x
O=C(Nc1ccc2c(c1)[C@H]1C[C@@H](CC(=O)N3CCCCC3)O[C@H](CO)[C@H]1O2)NC1CCCCC1,-3,x,x,0,x,x
COCCn1c(=NC(=O)CSCC(=O)Nc2cc(C)on2)sc2cc(C(=O)OC)ccc21,0,x,-20,2,92*,2
Cc1noc(C)c1S(=O)(=O)Nc1ccc2c(c1)C(=O)N([C@H](C)CO)C[C@@H](C)[C@@H](CN(C)C(=O)Nc1ccc(F)cc1)O2,-5,x,-7[16.7 µM],x,x,x
O=C(Cc1cccnc1)N1CC2(C1)[C@@H](c1ccccc1)[C@@H](CO)N2C(=O)C1CC1,0,x,x,0,x,x
C[C@@H]1CN([C@@H](C)CO)C(=O)c2cccc(NC(=O)Nc3ccc(C(F)(F)F)cc3)c2O[C@H]1CN(C)Cc1ccc(Oc2ccccc2)cc1,-1,1,69*[16.7 µM],1,x,x
O=C(C[C@H]1C=C[C@@H](NS(=O)(=O)c2ccccc2)[C@@H](CO)O1)NCc1ccncn1,-4,2,-3[16.7 µM],-1,x,x
COC(=O)C1=C(C)N(C)C(=NCc2ccc3c(c2)OCO3)NC1c1ccc(C(F)(F)F)cc1 (stereo not given),0,x,57*,-8,x,x
COC(=O)c1ccc(-c2ccc(OC)c([C@H]3[C@H]4C=CC[C@@H](C)[C@@H]4C(=O)N3Cc3ccccc3)c2)cc1,2,2,64*,2,x,x
COCCn1nnnc1CN(Cc1cccnc1)Cc1cc2cc(OC)ccc2[nH]c1=O,x,-6,x,x,x,1
CN(C)c1ccc(-c2nc3cc(N)ccc3o2)cc1,1,-4,-48,3,99*,-1
O=C(O)c1c(C(=O)O)c(-c2ccc(Cl)c(Cl)c2)n2c1CSC2,0,-3,-23,18,97*,5
Cc1ccc2nc(SCC(=O)Nc3ccc(C)c([N+](=O)[O-])c3)[nH]c2c1,x,x,16,x,87*,2
C[C@H](CO)N1C[C@H](C)[C@H](CN(C)C(=O)c2cnccn2)Oc2ncc(-c3cccc(C#N)c3)cc2C1=O,1,1,-15[16.7 µM],x,x,x
CN1CCN(C(=O)C[C@H]2CC[C@H](NS(=O)(=O)c3cccc(F)c3)[C@@H](CO)O2)CC1,-1,-1,15[16.7 µM],-3,x,x
COc1ccc(CCNC(=O)CSC(=O)c2ccccc2)cc1OC,x,x,-12,0,99*,1
CN1C=CC=C/C1=C1\SC(=S)N(c2ccccc2)C1=O,x,7,-73,x,99*,-1
COc1cccc(CN(Cc2ccco2)S(=O)(=O)c2ccc(S(=O)(=O)NCc3ccccc3)cc2)c1OC,x,0,u,x,2,-6
